Data: paper PMC7819943, “Rice protein-binding microarrays: a tool to detect cis-acting elements near promoter regions in rice”
The full ranking holds about 68,000 sequences; the median of “fluorescence intensity (a.u.)” is about 9,100, and the highest 2% start at about 16,000. The entries come from a sample that favours the highest values as a whole.

What follows are sequences tested against OsWRKY34 (Oryza sativa, UniProt Q0JBA9 1-250) (assay: protein-binding microarray (RPBM); PBS, 2% BSA, 51.3 ng/ul salmon testes DNA, 50 uM zinc acetate, 200 nM TF, 25 C, 1 h; high values mean tight binding). Settings: protein: recombinant; tags: N-terminal polyhistidine and DsRed monomer fusion (pET32a); label: CyDye5-dUTP incorporated in the synthesized complementary strand; 3' TTTTT single-stranded linker to array surface; dsDNA, one strand shown.
Chain of OsWRKY34 (Q0JBA9 entry or part of it): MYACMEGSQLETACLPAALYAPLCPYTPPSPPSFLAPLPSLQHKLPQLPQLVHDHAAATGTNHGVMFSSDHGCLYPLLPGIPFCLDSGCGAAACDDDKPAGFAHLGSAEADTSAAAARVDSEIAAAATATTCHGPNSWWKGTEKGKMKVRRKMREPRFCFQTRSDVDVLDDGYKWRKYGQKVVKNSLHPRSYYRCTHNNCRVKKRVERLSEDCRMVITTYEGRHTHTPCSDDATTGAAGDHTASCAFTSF
How it was run: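 The binding signal is fluorescence intensity per feature, in arbitrary units, read on an Axon 4000B scanner. Polyhistidine- and DsRed-tagged transcription factors (N-terminal fusions) from E. coli BL21-CodonPlus were purified on Ni–NTA and applied at 200 nM for 1 h at 25 °C to a double-stranded, BSA-blocked custom Agilent array in buffer with 50 µM zinc acetate.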
“ATATGCTGTCTTTTACTTGACTTGTAGTGCAACCTTCCACCGGAGTCACCTAGTGCAG” was tested, and the binding signal was 12100 fluorescence intensity (a.u.).
In the case of “CTGCCTGTCCCTTTCCTGCATCCATCCATCCATCTTGATCCGGAGTCACCTAGTGCAG”, the binding signal is reported as 10600 fluorescence intensity (a.u.).
With “GTGGCGTCAAAGTATTGAGGGCGGGGATGCGGCCACCGTACGGAGTCACCTAGTGCAG” the binding signal was 8640 fluorescence intensity (a.u.).
With “TACACCCTTGGGCCCACCTGTCAACCTCTCACCCTATATTCGGAGTCACCTAGTGCAG” the binding signal was 11900 fluorescence intensity (a.u.).
“TGACAGCGGTAGATGTGGGTGGTGGTGGGAGGGGAGGATGCGGAGTCACCTAGTGCAG” was tested, and the binding signal was 16200 fluorescence intensity (a.u.).
In the case of “GTGCGTGTAAACTTTTTTGGGGTTGTTTTGGGCGGTTACTCGGAGTCACCTAGTGCAG”, the binding signal is reported as 18200 fluorescence intensity (a.u.).
In the case of “GCTGGGAGTTAGAACGGTGATCCATCTAGATGTAATGGTCCGGAGTCACCTAGTGCAG”, the binding signal is reported as 8740 fluorescence intensity (a.u.).
“CTTGGCTGTTCTTGGGTGGGTGAGGTGGGGCGGTCGGATCCGGAGTCACCTAGTGCAG” was tested, and the binding signal was 17100 fluorescence intensity (a.u.).
“TGTATTTGACTGTTACTGCTTTTGGATTTTGTTTCATTTTCGGAGTCACCTAGTGCAG” was tested, and the binding signal was 17500 fluorescence intensity (a.u.).
With “CCCCGCTCGCGGCCCGGTCGCGCCAAACATCGTCCGACTCCGGAGTCACCTAGTGCAG” the binding signal was 9010 fluorescence intensity (a.u.).
With “ACACATATTTATTTTCTCCACTACCACAGAAGGAACTTTTCGGAGTCACCTAGTGCAG” the binding signal was 9140 fluorescence intensity (a.u.).
In the case of “CCATGCTCGCGGCGTTTACTTTCCTCACTATTTTTTAGATCGGAGTCACCTAGTGCAG”, the binding signal is reported as 9410 fluorescence intensity (a.u.).
With “CCTCCGTCCCTAAATATTCGACGCCGTTGACTTTTTTAAACGGAGTCACCTAGTGCAG” the binding signal was 21700 fluorescence intensity (a.u.).
“GCGGAGGAGGTGGTGGTGGTGGAGGAGGAGGAGGCCAAGGCGGAGTCACCTAGTGCAG” was tested, and the binding signal was 19300 fluorescence intensity (a.u.).
With “CGCACACCACCGCCTACGTAGTAGCTCTGATCGGCGCTGTCGGAGTCACCTAGTGCAG” the binding signal was 8250 fluorescence intensity (a.u.).
With “AACCTTTCTATAGATTTTTTTTTTTTACAAAAACACATCACGGAGTCACCTAGTGCAG” the binding signal was 11700 fluorescence intensity (a.u.).
For “GTCGCCGCCTCCTCCTCTCCATCTCCGCTGCTATTATTGCCGGAGTCACCTAGTGCAG”, the binding signal was 12900 fluorescence intensity (a.u.).
With “ATATCTGTTTTTACGGTTCGAGGACGTTTTTATATCCGATCGGAGTCACCTAGTGCAG” the binding signal was 8940 fluorescence intensity (a.u.).
For “AACTCTTTCTGCCCACTTCCTCAACCCATGCTTATCTACCCGGAGTCACCTAGTGCAG”, the binding signal was 8240 fluorescence intensity (a.u.).
“CTATAATTATTTGTCGACTAAATCTGCCTTTCATCTTTCTCGGAGTCACCTAGTGCAG” was tested, and the binding signal was 8160 fluorescence intensity (a.u.).
With “CGTGAGGAATGGGATTTTTATTTTGCTGGTTACTGTTTGACGGAGTCACCTAGTGCAG” the binding signal was 10000 fluorescence intensity (a.u.).
“TAACAGTTGACACAGGGAGCGGAGGGGCAGCTTGGTCATTCGGAGTCACCTAGTGCAG” was tested, and the binding signal was 8420 fluorescence intensity (a.u.).
With “CGCCAACTCAACGCTGAAGCCGCTGCCTCACCATCTCGTCCGGAGTCACCTAGTGCAG” the binding signal was 8780 fluorescence intensity (a.u.).
For “CCATTGTGTCATTCAGTTATTGTTACTTTCAGTTGTTCTACGGAGTCACCTAGTGCAG”, the binding signal was 12200 fluorescence intensity (a.u.).
For “ATATAGCTTGCTTGTTCGGTTGTTCCACTGTTCCGTGAGGCGGAGTCACCTAGTGCAG”, the binding signal was 8310 fluorescence intensity (a.u.).
With “GACTGAGCTTTGTGGGTGGGTTGGTTGGTTGGTTATACAACGGAGTCACCTAGTGCAG” the binding signal was 30500 fluorescence intensity (a.u.).
With “AGTTCGGGGTGGTTTAAAGTGTAAAAAAATGTTAATAAAACGGAGTCACCTAGTGCAG” the binding signal was 8870 fluorescence intensity (a.u.).
“GGGGTATAATTTGTGTCTTAGCTGATAGAATGTGCAGTTGCGGAGTCACCTAGTGCAG” was tested, and the binding signal was 9980 fluorescence intensity (a.u.).
“ATTTAGAGTTGACTTTGGTTTATTTTTCATTGAAGTTTATCGGAGTCACCTAGTGCAG” was tested, and the binding signal was 9450 fluorescence intensity (a.u.).
In the case of “GACGCCGTTGACTTTTTGACCAACGTTTGACCTTTCGTCTCGGAGTCACCTAGTGCAG”, the binding signal is reported as 31400 fluorescence intensity (a.u.).
In the case of “CTCAGCTTCCGTTATTACCTCTGCGCACAAGTTACCGGGCCGGAGTCACCTAGTGCAG”, the binding signal is reported as 8720 fluorescence intensity (a.u.).
In the case of “TTTTCTCTCCTGTTTTGGGAGGGTTTTCCACGTTAAATCTCGGAGTCACCTAGTGCAG”, the binding signal is reported as 8230 fluorescence intensity (a.u.).
With “TTCATATACACATATAGTTTTACATATTTCATATTTTTTTCGGAGTCACCTAGTGCAG” the binding signal was 9360 fluorescence intensity (a.u.).
With “CGTTGGATAATCTCTAGTACATGTATATACATTTGGCTCTCGGAGTCACCTAGTGCAG” the binding signal was 8220 fluorescence intensity (a.u.).
With “ATCCTATATTTGTTGCAGTTCATTCATTTCATCACCAGTTCGGAGTCACCTAGTGCAG” the binding signal was 8840 fluorescence intensity (a.u.).
With “TCTGCATGATTCCTTGGTTTCTTTTTTTACACATTTACTTCGGAGTCACCTAGTGCAG” the binding signal was 10500 fluorescence intensity (a.u.).
For “AAATGTGGAATGGTTGGCCTGGGTTGGCTTGGGACGAGCTCGGAGTCACCTAGTGCAG”, the binding signal was 17000 fluorescence intensity (a.u.).
With “TCCTCTCTGTCTCCGCCGATCTGCTCTGCCGCGACGCGCCCGGAGTCACCTAGTGCAG” the binding signal was 8180 fluorescence intensity (a.u.).
In the case of “TGGTGACTGGGTAGGTGGTGGTGGTGGTGCGCGGCGGCGGCGGAGTCACCTAGTGCAG”, the binding signal is reported as 8620 fluorescence intensity (a.u.).
In the case of “CAAAGGTTCTAATGTTTGACCTCATTCTTATCTAAAACGACGGAGTCACCTAGTGCAG”, the binding signal is reported as 9440 fluorescence intensity (a.u.).
With “CGCTGTTTTTTTTTTATTTTGACGGGTAGTAGAGGCCGCGCGGAGTCACCTAGTGCAG” the binding signal was 9990 fluorescence intensity (a.u.).
In the case of “CGTCTCTTTTATCCTTCTTTTTTTTCCCATTTTTCTTTTTCGGAGTCACCTAGTGCAG”, the binding signal is reported as 11900 fluorescence intensity (a.u.).
In the case of “CCGCTGCTGTTTTCTTTTCTTTTGTAAGTGTGTAACGTTACGGAGTCACCTAGTGCAG”, the binding signal is reported as 9400 fluorescence intensity (a.u.).
For “TCTCTTCCTTGCTGTGGTGGCGGCGGGCGGGAGGGCGGCGCGGAGTCACCTAGTGCAG”, the binding signal was 35000 fluorescence intensity (a.u.).
In the case of “GGAGGAGGGGTGGGGTGTTGAGCCCTGGAGAAGCCACCGCCGGAGTCACCTAGTGCAG”, the binding signal is reported as 21000 fluorescence intensity (a.u.).
